{"source": "the supplement of paper PMC8728848", "test_in_all_cases": "glycan array binding signal (z-score within array); higher = stronger binding", "conditions_in_all_cases": "glycan notation: IUPAC condensed, linker removed", "key": {"[1]": {"target": "Fuc(a1-2)Gal(b1-3)GalNAc(a1-3)[Fuc(a1-2)]Gal(b1-4)GlcNAc", "how_it_was_run": "(§1)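 Columns mapping to the same glycan were averaged after glycan names were converted to IUPAC-condensed notation. The data come from 3228 arrays in the Consortium for Functional Glycomics database, limited to those with an available protein sequence. Binding is reported as a within-array Z-score averaged across arrays of one protein sequence and across linkers.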"}, "[2]": {"target": "Fuc(a1-2)[Gal(a1-3)]Gal(b1-3)GlcNAc(b1-2)Man(a1-3)[Fuc(a1-2)[Gal(a1-3)]Gal(b1-3)GlcNAc(b1-2)Man(a1-6)]Man(b1-4)GlcNAc(b1-4)GlcNAc", "how_it_was_run": "as §1"}, "[3]": {"target": "Fuc(a1-2)[Gal(a1-3)]Gal(b1-4)Glc", "how_it_was_run": "as §1"}, "[4]": {"target": "Fuc(a1-2)[Gal(a1-3)]Gal(b1-4)GlcNAc", "how_it_was_run": "as §1"}, "[5]": {"target": "Fuc(a1-2)[Gal(a1-3)]Gal(b1-4)GlcNAc(b1-2)Man(a1-3)[Fuc(a1-2)[Gal(a1-3)]Gal(b1-4)GlcNAc(b1-2)Man(a1-6)]Man(b1-4)GlcNAc(b1-4)GlcNAc", "how_it_was_run": "as §1"}, "[6]": {"target": "Fuc(a1-2)[GalNAc(a1-3)]Gal(b1-3)GlcNAc(b1-2)Man(a1-3)[Fuc(a1-2)[GalNAc(a1-3)]Gal(b1-3)GlcNAc(b1-2)Man(a1-6)]Man(b1-4)GlcNAc(b1-4)GlcNAc", "how_it_was_run": "as §1"}, "[7]": {"target": "Fuc(a1-2)[GalNAc(a1-3)]Gal(b1-3)GlcNAc(b1-3)GalNAc", "how_it_was_run": "as §1"}, "[8]": {"target": "Fuc(a1-2)[GalNAc(a1-3)]Gal(b1-4)GlcNAc(b1-2)Man(a1-3)[Fuc(a1-2)[GalNAc(a1-3)]Gal(b1-4)GlcNAc(b1-2)Man(a1-6)]Man(b1-4)GlcNAc(b1-4)[Fuc(a1-6)]GlcNAc", "how_it_was_run": "as §1"}, "[9]": {"target": "Fuc(a1-2)[GalNAc(a1-3)]Gal(b1-4)GlcNAc(b1-3)Gal(b1-4)GlcNAc", "how_it_was_run": "as §1"}, "[10]": {"target": "Fuc(a1-2)[GalNAc(a1-3)]Gal(b1-4)GlcNAc(b1-3)Gal(b1-4)GlcNAc(b1-3)Gal(b1-4)GlcNAc", "how_it_was_run": "as §1"}, "[11]": {"target": "Fuc(a1-2)[GalNAc(a1-3)]Gal(b1-4)GlcNAc(b1-3)[Fuc(a1-2)[GalNAc(a1-3)]Gal(b1-4)GlcNAc(b1-6)]GalNAc", "how_it_was_run": "as §1"}, "[12]": {"target": "Fuc(a1-2)[GalNAc(a1-3)]Gal(b1-4)[Fuc(a1-3)]GlcNAc(b1-3)GalNAc", "how_it_was_run": "as §1"}, "[13]": {"target": "Fuc(a1-3)[Gal3S(b1-4)]GlcNAc", "how_it_was_run": "as §1"}, "Gal(b1-3)Gal(b1-4)GlcNAc": {"target": "Gal(b1-3)Gal(b1-4)GlcNAc", "how_it_was_run": "as §1"}, "[14]": {"target": "Gal(b1-3)GalNAc(a1-3)[Fuc(a1-2)]Gal(b1-4)Glc", "how_it_was_run": "as §1"}, "[15]": {"target": "Gal(b1-3)GalNAc(a1-3)[Fuc(a1-2)]Gal(b1-4)GlcNAc", "how_it_was_run": "as §1"}, "[16]": {"target": "Gal(b1-3)GlcNAc(b1-3)Gal(b1-4)GlcNAc(b1-3)Gal(b1-4)GlcNAc(b1-2)[Gal(b1-3)GlcNAc(b1-3)Gal(b1-4)GlcNAc(b1-3)Gal(b1-4)GlcNAc(b1-6)]Man(a1-6)[Gal(b1-3)GlcNAc(b1-3)Gal(b1-4)GlcNAc(b1-3)Gal(b1-4)GlcNAc(b1-2)Man(a1-3)]Man(b1-4)GlcNAc(b1-4)[Fuc(a1-6)]GlcNAc", "how_it_was_run": "as §1"}, "[17]": {"target": "Gal(b1-3)GlcNAc(b1-3)Gal(b1-4)GlcNAc(b1-6)[Gal(b1-3)GlcNAc(b1-3)]Gal(b1-4)Glc", "how_it_was_run": "as §1"}, "[18]": {"target": "Gal(b1-3)[Fuc(a1-4)]GlcNAc(b1-2)Man(a1-3)[Gal(b1-3)[Fuc(a1-4)]GlcNAc(b1-2)Man(a1-6)]Man(b1-4)GlcNAc(b1-4)[Fuc(a1-6)]GlcNAc", "how_it_was_run": "as §1"}, "[19]": {"target": "Gal(b1-4)GlcNAc(b1-2)Man(a1-3)[GlcNAc(b1-2)Man(a1-6)]Man(b1-4)GlcNAc(b1-4)GlcNAc", "how_it_was_run": "as §1"}, "[20]": {"target": "Gal(b1-4)GlcNAc(b1-3)Gal(b1-4)GlcNAc(b1-2)Man(a1-3)[Gal(b1-4)GlcNAc(b1-3)Gal(b1-4)GlcNAc(b1-2)Man(a1-6)]Man(b1-4)GlcNAc(b1-4)[Fuc(a1-6)]GlcNAc", "how_it_was_run": "as §1"}, "[21]": {"target": "Gal(b1-4)GlcNAc(b1-3)Gal(b1-4)GlcNAc(b1-3)Gal(b1-4)GlcNAc(b1-3)Gal(b1-4)GlcNAc(b1-2)Man(a1-3)[Gal(b1-4)GlcNAc(b1-3)Gal(b1-4)GlcNAc(b1-3)Gal(b1-4)GlcNAc(b1-3)Gal(b1-4)GlcNAc(b1-2)Man(a1-6)]Man(b1-4)GlcNAc(b1-4)[Fuc(a1-6)]GlcNAc", "how_it_was_run": "as §1"}, "Gal3S(b1-4)Glc6S": {"target": "Gal3S(b1-4)Glc6S", "how_it_was_run": "as §1"}, "GalNAc4S6S(b1-4)GlcNAc": {"target": "GalNAc4S6S(b1-4)GlcNAc", "how_it_was_run": "as §1"}, "GlcA(b1-3)GlcNAc": {"target": "GlcA(b1-3)GlcNAc", "how_it_was_run": "as §1"}}, "note": "The full list was thinned out, with the strongest signals kept by preference."}
{"binder": "CvGal2 (Crassostrea virginica) (protein) MGSSHHHHHHSSGLVPRGSHMRIREAGKRKDTTKVYQIPDGLFPGQQVMLRGRVPWGSKSFSINFSATPRMGEGDILFHLNPRPSEGVCIRNALLNGSWGAEEKWQPYFPFDDGRSFSVKIEVTNDAFRTFVNGRPFVDFLHRTDFRAGKYLTLREGAEYYDVIFQSKPNIPLTTAIHNGMRIGKTIRIRGMCTAQDGFAINFNDNRNNIYFHFNARPAQRTVVRNSYFGSWGNEETAISKEFPFYPFLYFYASFVCMEDKFAVYVNDEHFIDFAHRGNPNNISVLQIKGSVNVLDTECLEPMGEDAMTEVDSGLENGDLFVLNGLMTERGKTFAVNFLNGFTENDDIALHFNPRKSTGEVVLNSRYGGAWQSEEKVALPGVFWSNRPLQVKVETKRNKFKIYVNGVDLAKYKIRGNVEDVHAVQVKGDVFLLETLLLKRLMKPVWERLTGGIRPGTWVTLQGTPKKNWQQFVVNFALDDTLDGDIAFHFNVRRGARQVVRNHRQSGAWGREETVTPFFAFDSEATFEIVFFVKEEKFLIYFNGKLFFEFVHRVPVERITHIYMDGDCNFYEPEVVI", "values": [{"measurement": "glycan array binding signal (z-score)", "setting": "[1]", "value": 4.44}, {"measurement": "glycan array binding signal (z-score)", "setting": "[2]", "value": 5.23}, {"measurement": "glycan array binding signal (z-score)", "setting": "[3]", "value": 4.03}, {"measurement": "glycan array binding signal (z-score)", "setting": "[4]", "value": 2.16}, {"measurement": "glycan array binding signal (z-score)", "setting": "[5]", "value": 7.14}, {"measurement": "glycan array binding signal (z-score)", "setting": "[6]", "value": 4.12}, {"measurement": "glycan array binding signal (z-score)", "setting": "[7]", "value": 0.97}, {"measurement": "glycan array binding signal (z-score)", "setting": "[8]", "value": 3.72}, {"measurement": "glycan array binding signal (z-score)", "setting": "[9]", "value": 3.77}, {"measurement": "glycan array binding signal (z-score)", "setting": "[10]", "value": 4.33}, {"measurement": "glycan array binding signal (z-score)", "setting": "[11]", "value": 6.77}, {"measurement": "glycan array binding signal (z-score)", "setting": "[12]", "value": -0.333}, {"measurement": "glycan array binding signal (z-score)", "setting": "[13]", "value": -0.329}, {"measurement": "glycan array binding signal (z-score)", "setting": "Gal(b1-3)Gal(b1-4)GlcNAc", "value": 0.538}, {"measurement": "glycan array binding signal (z-score)", "setting": "[14]", "value": 3.35}, {"measurement": "glycan array binding signal (z-score)", "setting": "[15]", "value": 4.05}, {"measurement": "glycan array binding signal (z-score)", "setting": "[16]", "value": 2.77}, {"measurement": "glycan array binding signal (z-score)", "setting": "[17]", "value": 4.4}, {"measurement": "glycan array binding signal (z-score)", "setting": "[18]", "value": -0.33}, {"measurement": "glycan array binding signal (z-score)", "setting": "[19]", "value": -0.329}, {"measurement": "glycan array binding signal (z-score)", "setting": "[20]", "value": -0.175}, {"measurement": "glycan array binding signal (z-score)", "setting": "[21]", "value": -0.126}, {"measurement": "glycan array binding signal (z-score)", "setting": "Gal3S(b1-4)Glc6S", "value": 0.689}, {"measurement": "glycan array binding signal (z-score)", "setting": "GalNAc4S6S(b1-4)GlcNAc", "value": -0.33}, {"measurement": "glycan array binding signal (z-score)", "setting": "GlcA(b1-3)GlcNAc", "value": -0.318}]}
